According to the supplement of paper PMC9794691:
± gives the standard deviation of the averaged measurements.

Test system: PC9
Test: area under confluence curve of osimertinib + compound combination regimen (DTP regrowth); compare to osimertinib-only DTP control AUC of the same experiment (AUC (confluence x time, arbitrary))
Protocol: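 compare to osimertinib-only DTP control AUC of the same experiment; Long-term drug-tolerant persister (DTP) screen in EGFR-mutant NSCLC cell lines in 48-well plates. The test compound was given at one fixed dose with osimertinib, either upfront (from day 0 to the DTP stage at 10-21 days, then drug-free medium) or sequentially (osimertinib alone to the DTP stage, then the test compound). IncuCyte confluence was tracked until osimertinib-only controls regrew, and AUC was computed in Prism. AUC scale depends on experiment duration, so each row carries the same-experiment osimertinib-only DTP and DMSO control AUCs; combination activity = control minus combo AUC. Osimertinib dose not stated.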

[1] = test compound dose 1000 nM, dosing schedule: sequential, osimertinib-only DTP control AUC in same experiment: 10725, DMSO control AUC in same experiment: 30578
[2] = test compound dose 1000 nM, dosing schedule: upfront, osimertinib-only DTP control AUC in same experiment: 10245, DMSO control AUC in same experiment: 30578

## CC(=O)Nc1cccc(-n2c(=O)n(C3CC3)c(=O)c3c(Nc4ccc(I)cc4F)n(C)c(=O)c(C)c32)c1 [Trametinib] + C=CC(=O)Nc1cc(Nc2nccc(-c3cn(C)c4ccccc34)n2)c(OC)cc1N(C)CCN(C)C [osimertinib]
Test compound dose 10 nM, dosing schedule: sequential, osimertinib-only DTP control AUC in same experiment: 14554, DMSO control AUC in same experiment: 49189
  area under confluence curve: 10400
Test compound dose 10 nM, dosing schedule: sequential, osimertinib-only DTP control AUC in same experiment: 14708, DMSO control AUC in same experiment: 21341
  area under confluence curve: 3390
Test compound dose 10 nM, dosing schedule: upfront, osimertinib-only DTP control AUC in same experiment: 21313, DMSO control AUC in same experiment: 21341
  area under confluence curve: 6970
Test compound dose 10 nM, dosing schedule: upfront, osimertinib-only DTP control AUC in same experiment: 24473, DMSO control AUC in same experiment: 49189
  area under confluence curve: 9410

## C/C=C/Cn1cc(-c2cc(OC)c(C(=O)N3CCOCC3)cc2OC)c2cc(C)[nH]c2c1=O + C=CC(=O)Nc1cc(Nc2nccc(-c3cn(C)c4ccccc34)n2)c(OC)cc1N(C)CCN(C)C [osimertinib]
Test compound dose 100 nM, dosing schedule: sequential, osimertinib-only DTP control AUC in same experiment: 12891, DMSO control AUC in same experiment: 44384
  area under confluence curve: 7150
Test compound dose 100 nM, dosing schedule: upfront, osimertinib-only DTP control AUC in same experiment: 16570, DMSO control AUC in same experiment: 44384
  area under confluence curve: 7750

## C=CCn1c(=O)c2cnc(Nc3ccc(N4CCN(C)CC4)cc3)nc2n1-c1cccc(C(C)(C)O)n1 + C=CC(=O)Nc1cc(Nc2nccc(-c3cn(C)c4ccccc34)n2)c(OC)cc1N(C)CCN(C)C [osimertinib]
Test compound dose 100 nM, dosing schedule: sequential, osimertinib-only DTP control AUC in same experiment: 15001, DMSO control AUC in same experiment: 22064
  area under confluence curve: 13500
Test compound dose 100 nM, dosing schedule: sequential, osimertinib-only DTP control AUC in same experiment: 15044, DMSO control AUC in same experiment: 30604
  area under confluence curve: 11300
Test compound dose 100 nM, dosing schedule: upfront, osimertinib-only DTP control AUC in same experiment: 20672, DMSO control AUC in same experiment: 30604
  area under confluence curve: 16100
Test compound dose 100 nM, dosing schedule: upfront, osimertinib-only DTP control AUC in same experiment: 24924, DMSO control AUC in same experiment: 22064
  area under confluence curve: 20200

## Cc1c[nH]c2nc(Nc3ccc(N4CCN(C)CC4)c(F)c3)nc(-c3cccc(CC#N)c3)c12 + C=CC(=O)Nc1cc(Nc2nccc(-c3cn(C)c4ccccc34)n2)c(OC)cc1N(C)CCN(C)C [osimertinib]
Test compound dose 300 nM, dosing schedule: sequential, osimertinib-only DTP control AUC in same experiment: 12535, DMSO control AUC in same experiment: 43316
  area under confluence curve: 1010
Test compound dose 300 nM, dosing schedule: sequential, osimertinib-only DTP control AUC in same experiment: 15163, DMSO control AUC in same experiment: 28684
  area under confluence curve: 4860
Test compound dose 300 nM, dosing schedule: sequential, osimertinib-only DTP control AUC in same experiment: 29087, DMSO control AUC in same experiment: 30008
  area under confluence curve: 25200
Test compound dose 300 nM, dosing schedule: upfront, osimertinib-only DTP control AUC in same experiment: 15354, DMSO control AUC in same experiment: 43316
  area under confluence curve: 3200
Test compound dose 300 nM, dosing schedule: upfront, osimertinib-only DTP control AUC in same experiment: 21337, DMSO control AUC in same experiment: 28684
  area under confluence curve: 6800
Test compound dose 300 nM, dosing schedule: upfront, osimertinib-only DTP control AUC in same experiment: 34430, DMSO control AUC in same experiment: 30008
  area under confluence curve: 25900

## C[C@@H](Nc1cc(F)cc(F)c1)c1cc(C(=O)N(C)C)cc2c(=O)cc(N3CCOCC3)oc12 + C=CC(=O)Nc1cc(Nc2nccc(-c3cn(C)c4ccccc34)n2)c(OC)cc1N(C)CCN(C)C [osimertinib]
Test compound dose 1000 nM, dosing schedule: sequential, osimertinib-only DTP control AUC in same experiment: 1963, DMSO control AUC in same experiment: 30580
  area under confluence curve: 1970 ± 150
[1]
  area under confluence curve: 4550
Test compound dose 1000 nM, dosing schedule: sequential, osimertinib-only DTP control AUC in same experiment: 12535, DMSO control AUC in same experiment: 43316
  area under confluence curve: 4790
Test compound dose 1000 nM, dosing schedule: sequential, osimertinib-only DTP control AUC in same experiment: 15163, DMSO control AUC in same experiment: 28684
  area under confluence curve: 5770
Test compound dose 1000 nM, dosing schedule: upfront, osimertinib-only DTP control AUC in same experiment: 8618, DMSO control AUC in same experiment: 30580
  area under confluence curve: 4780 ± 250
[2]
  area under confluence curve: 8450
Test compound dose 1000 nM, dosing schedule: upfront, osimertinib-only DTP control AUC in same experiment: 15354, DMSO control AUC in same experiment: 43316
  area under confluence curve: 8140
Test compound dose 1000 nM, dosing schedule: upfront, osimertinib-only DTP control AUC in same experiment: 21337, DMSO control AUC in same experiment: 28684
  area under confluence curve: 7910

## CCOC(=O)c1ccnc(CNCC(=O)N(CC)CCN(C)C)c1 + C=CC(=O)Nc1cc(Nc2nccc(-c3cn(C)c4ccccc34)n2)c(OC)cc1N(C)CCN(C)C [osimertinib]
Test compound dose 1000 nM, dosing schedule: sequential, osimertinib-only DTP control AUC in same experiment: 3562, DMSO control AUC in same experiment: 31840
  area under confluence curve: 3420
Test compound dose 1000 nM, dosing schedule: upfront, osimertinib-only DTP control AUC in same experiment: 19015, DMSO control AUC in same experiment: 31840
  area under confluence curve: 16700

## COc1ccc(CCc2nc3cc(-c4c(C)noc4C)ccc3n2C[C@H](C)N2CCOCC2)cc1Cl + C=CC(=O)Nc1cc(Nc2nccc(-c3cn(C)c4ccccc34)n2)c(OC)cc1N(C)CCN(C)C [osimertinib]
Test compound dose 1000 nM, dosing schedule: sequential, osimertinib-only DTP control AUC in same experiment: 4730, DMSO control AUC in same experiment: 72888
  area under confluence curve: 6290
Test compound dose 1000 nM, dosing schedule: sequential, osimertinib-only DTP control AUC in same experiment: 9508, DMSO control AUC in same experiment: 26668
  area under confluence curve: 9310
Test compound dose 1000 nM, dosing schedule: sequential, osimertinib-only DTP control AUC in same experiment: 12065, DMSO control AUC in same experiment: 48219
  area under confluence curve: 13500
Test compound dose 1000 nM, dosing schedule: upfront, osimertinib-only DTP control AUC in same experiment: 8775, DMSO control AUC in same experiment: 72888
  area under confluence curve: 20400
Test compound dose 1000 nM, dosing schedule: upfront, osimertinib-only DTP control AUC in same experiment: 11298, DMSO control AUC in same experiment: 26668
  area under confluence curve: 10700
Test compound dose 1000 nM, dosing schedule: upfront, osimertinib-only DTP control AUC in same experiment: 22645, DMSO control AUC in same experiment: 48219
  area under confluence curve: 37300

## Cc1[nH]nc(C(F)(F)F)c1Cc1sc2c(c1C(=O)N1C[C@](C)(O)CO1)c(=O)n(C)c(=O)n2C(C)C + C=CC(=O)Nc1cc(Nc2nccc(-c3cn(C)c4ccccc34)n2)c(OC)cc1N(C)CCN(C)C [osimertinib]
[1]
  area under confluence curve: 18600
[2]
  area under confluence curve: 11200

## Cc1cccc(-c2[nH]c(C(C)(C)C)nc2-c2ccc3nccnc3c2)n1 + C=CC(=O)Nc1cc(Nc2nccc(-c3cn(C)c4ccccc34)n2)c(OC)cc1N(C)CCN(C)C [osimertinib]
Test compound dose 1000 nM, dosing schedule: sequential, osimertinib-only DTP control AUC in same experiment: 13130, DMSO control AUC in same experiment: 20567
  area under confluence curve: 13600
Test compound dose 1000 nM, dosing schedule: sequential, osimertinib-only DTP control AUC in same experiment: 15001, DMSO control AUC in same experiment: 22064
  area under confluence curve: 14500
Test compound dose 1000 nM, dosing schedule: upfront, osimertinib-only DTP control AUC in same experiment: 18577, DMSO control AUC in same experiment: 20567
  area under confluence curve: 20300
Test compound dose 1000 nM, dosing schedule: upfront, osimertinib-only DTP control AUC in same experiment: 24924, DMSO control AUC in same experiment: 22064
  area under confluence curve: 25300

## CCN(c1cc(-c2ccc(CN3CCOCC3)cc2)cc(C(=O)NCc2c(C)cc(C)[nH]c2=O)c1C)C1CCOCC1 [Tazemetostat] + C=CC(=O)Nc1cc(Nc2nccc(-c3cn(C)c4ccccc34)n2)c(OC)cc1N(C)CCN(C)C [osimertinib]
Test compound dose 1000 nM, dosing schedule: sequential, osimertinib-only DTP control AUC in same experiment: 14030, DMSO control AUC in same experiment: 30326
  area under confluence curve: 11100
Test compound dose 1000 nM, dosing schedule: upfront, osimertinib-only DTP control AUC in same experiment: 20885, DMSO control AUC in same experiment: 30326
  area under confluence curve: 16200
